# Counter-ions that a name gives are not always drawn.
# Tests used:
# Experiment in all cases: Euclidean distance of Cell Painting phenotypic profile (signed KS, 77 features) to DMSO centroid (dimensionless distance); 5 or 10 uM (library dependent); higher = stronger phenotypic change vs DMSO (phenoactivity)
# Conditions in all cases: 48 h
# 786-O = system: 786-O
# Method in brief: (§1)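 At 10 or 5 uM, as set by the library, and 0.1% DMSO final, compounds were applied for 48 h to five cancer lines and one healthy fibroblast line. Stained cells were imaged confocally at 20X in 9 fields per well, and Harmony extracted 77 features scored as signed Kolmogorov-Smirnov statistics against vehicle wells on the same plate. Profiles underwent plate-position correction, correlation weighting and replicate averaging at the top dose. Phenoactivity is the Euclidean distance from each such profile to the median vehicle profile.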
# A549 = system: A549
# Method in brief: as §1
# DU145 = system: DU145
# Method in brief: as §1
# FB = system: FB
# Method in brief: as §1
# HEPG2 = system: HEPG2
# Method in brief: as §1
# OVCAR4 = system: OVCAR4
# Method in brief: as §1
SMILES,Euclidean distance (786-O),Euclidean distance (A549),Euclidean distance (DU145),Euclidean distance (FB),Euclidean distance (HEPG2),Euclidean distance (OVCAR4)
CC(=O)[C@H]1CC[C@H]2[C@@H]3CC=C4C[C@@H](O)CC[C@]4(C)[C@H]3CC[C@]12C [Pregnenolone],1.29,1.07,0.872,1.07,0.703,1.03
COc1cc2c(Oc3ccc4[nH]c(C)cc4c3F)ncnc2cc1OCCCN1CCCC1 [Cediranib (AZD2171)],4.22,4.27,3.51,4.47,3.58,4.53
CN1CCN(S(=O)(=O)c2ccc(-c3cnc(N)c(C(=O)Nc4cccnc4)n3)cc2)CC1,3.21,3.47,1.43,1.66,1.34,3.18
CCC/C=C1\OC(=O)C2=C1CCC=C2 [Ligustilide],0.797,0.613,0.83,1.01,0.638,1.1
COc1cc(CNC(=O)CCCCC=CC(C)C)ccc1O [Capsaicin(Vanilloid)],1.06,1.47,1.35,0.876,0.778,1.44
CCCc1nn(C)c2c(=O)[nH]c(-c3cc(S(=O)(=O)N4CCN(C)CC4)ccc3OCC)nc12 [Sildenafil Citrate],1.87,1.4,1.4,0.899,0.957,1.28
C=CC(=O)Nc1cccc(Oc2nc(Nc3ccc(N4CCN(C)CC4)cc3OC)ncc2Cl)c1,1.32,1.34,1.43,0.99,1.05,1.98
CCCN1C[C@H](C)[C@@H](O)[C@](C)(O)[C@@H](CC)OC(=O)[C@H](C)[C@@H](O[C@H]2C[C@@](C)(OC)[C@@H](O)[C@H](C)O2)[C@H](C)[C@@H](O[C@@H]2O[C@H](C)C[C@H](N(C)C)[C@H]2O)[C@](C)(O)C[C@H]1C [Gamithromycin],1.26,1.03,1.98,1.12,1.08,1.05
Cc1cc(C)cc(NC(=O)Cc2ccc(OC(C)(C)C(=O)O)cc2)c1 [Efaproxiral Sodium],1.04,0.727,0.774,0.966,0.587,0.981
CCN(CC)CC(=O)Nc1c(C)cccc1C [Lidocaine],1.65,0.785,1.51,0.913,0.435,1.11
O=c1[nH]cnc2c1ncn2[C@@H]1O[C@H](CO)[C@@H](O)[C@H]1O [Inosine],1.3,0.799,0.639,0.936,0.417,1.3
Cc1[nH]c(=O)c(C#N)cc1-c1ccc2nccn2c1 [Olprinone],1.08,1.07,0.61,1.08,0.547,1.11
CS(=O)(=O)c1ccc(C(=O)Nc2ccc(Cl)c(-c3ccccn3)c2)c(Cl)c1 [Vismodegib (GDC-0449)],1.82,1.01,0.671,1,0.631,0.924
CN(C)c1cc(NC(=O)CNC(C)(C)C)c(O)c2c1C[C@H]1C[C@H]3[C@H](N(C)C)C(O)=C(C(N)=O)C(=O)[C@@]3(O)C(O)=C1C2=O [Tigecycline],1.81,0.996,1.03,1.6,1.09,1.18
C[C@H]1COc2c(C3(N)CC3)c(F)cc3c(=O)c(C(=O)O)cn1c23 [Pazufloxacin mesylate],1,1.18,0.975,0.993,1.28,1.36
COc1cc([C@@H]2c3cc4c(cc3[C@@H](O[C@@H]3O[C@@H]5CO[C@@H](C)O[C@H]5[C@H](O)[C@H]3O)[C@H]3COC(=O)[C@H]23)OCO4)cc(OC)c1O [Etoposide],4.29,2.57,3.62,3.88,4.18,3.21
FCOC(C(F)(F)F)C(F)(F)F [Sevoflurane],1.15,0.865,0.847,0.867,0.827,1.51
CN(C)c1ccc2c(c1)Sc1cc(N(C)C)ccc1N2 [TRx0237 (LMTX) mesylate],2.79,3.35,2.69,3.38,2.95,2.88
CC/C(=C(\c1ccc(O)cc1)c1ccc(OCCN(C)C)cc1)c1ccccc1 [4-Hydroxytamoxifen],3.21,2.74,2.16,2.61,4.31,2.89
COc1ccnc(C[S+]([O-])c2nc3cc(-n4cccc4)ccc3[nH]2)c1C (stereo not drawn) [Ilaprazole sodium],1.23,0.928,0.81,0.764,0.518,1.26
O=C(Nc1c[nH]nc1-c1nc2ccc(CN3CCOCC3)cc2[nH]1)NC1CC1,3.05,3.01,3,2.87,2.74,2.7
O=C(O)P(=O)(O)O [Foscarnet Sodium],1.83,0.762,1.18,0.986,0.776,1.11

SMILES,Euclidean distance (786-O),Euclidean distance (A549),Euclidean distance (DU145),Euclidean distance (FB),Euclidean distance (HEPG2),Euclidean distance (OVCAR4)
CCOC(=O)C1=C(COCCN)NC(C)=C(C(=O)OC)C1c1ccccc1Cl (stereo not drawn) [Amlodipine],0.785,0.917,0.877,1.06,1.06,0.837
Nc1ccn([C@@H]2O[C@H](CO)[C@@H](O)C2(F)F)c(=O)n1 [Gemcitabine],2.58,2.74,3.26,2.91,2.74,2.98
C[C@H]1CNC(=O)c2cnn3ccc(nc23)N[C@H](C)c2cc(F)ccc2O1,4.06,4.83,5.02,3.45,2.14,4.45
Oc1cccc(O)c1 [Resorcinol],1.3,1.19,0.938,1.24,1.33,1.05
Cc1ccc(S(=O)(=O)Cc2nc(-c3ccc(C(=O)NCc4cccnc4)cc3)oc2C)cc1,3.04,2.65,2.6,1.11,1.68,2.14
CC[C@H]1OC(=O)C[C@@H](O)[C@H](C)[C@@H](O[C@@H]2O[C@H](C)[C@@H](O[C@H]3C[C@@](C)(O)[C@@H](O)[C@H](C)O3)[C@H](N(C)C)[C@H]2O)[C@@H](CC=O)C[C@@H](C)C(=O)/C=C/C(C)=C/[C@@H]1CO[C@@H]1O[C@H](C)[C@@H](O)[C@@H](OC)[C@H]1OC [Tylosin],0.535,1.08,0.612,0.794,0.42,0.917
O=C(O)CSc1nnc(Br)n1-c1ccc(C2CC2)c2ccccc12 [Lesinurad],0.529,0.673,0.762,0.983,1.61,0.826
Cc1ccc(C(=O)N(CCCN)[C@@H](c2nc3cc(Cl)ccc3c(=O)n2Cc2ccccc2)C(C)C)cc1,3.64,3.18,4.25,2.49,3.84,3.78
FC(F)(F)c1ccc(/C=C/c2nc(COc3ccc(CCCCn4ccnn4)cc3)co2)cc1 [Mubritinib (TAK 165)],0.614,1.76,1.4,1.61,1.89,1.42
O=C(OCC(O)CO)c1ccccc1Nc1ccnc2cc(Cl)ccc12 (stereo not drawn) [Glafenine HCl],1.07,0.79,0.824,1.52,0.968,1.04
O=C(CCCCCCNC(=O)c1cnc(N(c2ccccc2)c2ccccc2)nc1)NO [Ricolinostat (ACY-1215)],1.87,1.63,1.29,3.31,2.26,2.18
CC1Oc2cc(cnc2N)-c2c(nn(C)c2C#N)CN(C)C(=O)c2ccc(F)cc21 (stereo not drawn),0.876,1.02,1.34,1.55,2.11,1.26
Cc1cc2c(F)c(Oc3ncnn4cc(OC[C@@H](C)O)c(C)c34)ccc2[nH]1,2.22,1.25,1.36,1.71,1.24,1.6
Nc1nc(Cl)nc2c1ncn2[C@H]1C[C@H](O)[C@@H](CO)O1 [Cladribine],2.58,3.28,2.27,3.14,2.67,3.21
C/C(O)=C(\C#N)C(=O)Nc1ccc(C(F)(F)F)cc1 [Teriflunomide],0.702,0.732,0.988,1.1,0.844,2.02
COCCOc1cnc2ccn([C@H](C)c3nnc4c(F)cc(-c5cnn(C)c5)cn34)c(=O)c2c1,1.01,1.18,1.5,1.29,1.39,1.46
Cc1ncc([N+](=O)[O-])n1CCOC(=O)c1ccccc1 [Metronidazole Benzoate],0.984,1.41,0.885,1.58,0.486,0.922
O=C(NC(NC(=S)Nc1ccc(F)c([N+](=O)[O-])c1)C(Cl)(Cl)Cl)C(c1ccccc1)c1ccccc1 (stereo not drawn),1.02,2.27,1.38,1.49,1.56,1.25
COc1ccc(-c2coc3cc(O)cc(O)c3c2=O)cc1 [Biochanin A],0.496,0.937,0.839,0.805,1.1,0.958
C#C[C@]1(O)CC[C@H]2[C@@H]3CCc4cc(O)ccc4[C@H]3CC[C@@]21C [Ethinyl Estradiol],1.42,0.969,1.83,1.09,0.768,1.82
O=C(O)Cc1ccc(-c2ccccc2)cc1 [4-Biphenylacetic acid],1.14,1.09,1.65,1.66,0.638,1.62

# Reference: the supplement of paper PMC10127200
